According to PubChem BioAssay AID463173 (ICCB-Longwood Screening Facility, Harvard Medical School, 2010):
Out of some 52,000 compounds screened, about 4,300 (8.3%) were called active. What follows is part of a selection rich in actives, with near analogues and random picks from the rest. A number with no mark means an inactive call. No stated cut-off is given here; in the data, active means survival mostly below about 52% (no sharp cut-off); inactive means mostly above about 56%.

Tested on: DeltatarO mutant
Assay: S. aureus survival, RN4220 and DeltatarO strains – OD600, teichoic acid synthesis inhibitors, primary screen (AID 463173)
Conditions: S. aureus RN4220 wild type/DeltatarO growth, OD600, 18 h, hits give low values, screened at 18.75 µg/mL (by protocol)

Structure (SMILES)	survival
Cc1cc(Nc2ccc(Br)cc2)n2nc(-c3ccccc3C)nc2n1	27% (active)
O=C(O)C1CSC(c2cccs2)N1 (configuration not stated)	83%
Cc1sc2c(c1C)c(=O)n(Cc1ccccc1)c(=O)n2Cc1ccc(F)cc1	109%
CCCc1cnc2c(c1SCC(=O)Nc1c(C)cc(C)cc1C)c(=O)n(C)c(=O)n2C	94%
O=C(CCn1cnnn1)Nc1ccc(F)cc1	72%
O=C(NCc1ccc(F)cc1)c1ccc(NC(=O)N2CC3CCCN3c3ccccc32)cc1 (configuration not stated)	113%
CCOc1ccc(Nc2sc(C(=O)c3ccc(F)cc3)c(N)c2S(=O)(=O)c2ccc(C)cc2)cc1	52% (active)
COC(=O)c1ccc(C(=O)OC)c(NC(=O)c2c(-c3ccccc3)c(-c3ccccc3)nn(C)c2=O)c1	60%
CCc1ccc(Cn2c(CNS(=O)(=O)c3ccc(F)c(Cl)c3)nc3cccnc32)cc1	20% (active)
CCOC(=O)CSc1nc2cc3c(cc2c(=O)n1CCCCCC(=O)NCc1ccc(OC)cc1)OCO3	72%
CN(C)c1cccc(C(=O)Nc2nc3ccc(S(=O)(=O)N4CCCC4)cc3s2)c1	135%
COc1ccccc1C(=O)Nc1ccc2nc(N3CCC(C)CC3)cc(C)c2c1	3% (active)
Cc1cn2c(=O)cc(COc3ccc(NC(=O)c4cccc(F)c4)cc3)nc2s1	125%
O=C(O)/C=C/C(=O)Nc1nnc(-c2ccccc2F)s1	97%
CCOC(=O)c1cc2oc(C)cc2n1CC(=O)NC1CC1	86%
COc1cc(S(=O)(=O)NCCc2c(C)[nH]c3ccccc23)c(C)cc1C	56%
C=C(C)Cn1c(SCC(=O)c2ccc(OC)cc2)nc2sc3c(c2c1=O)CCCC3	75%
O=C(Nc1cc2c(cc1C(=O)c1ccccc1Cl)OCCO2)c1ccc(Br)cc1	66%
O=C1C(c2ccc(F)cc2)N(Cc2ccccc2Cl)C(=O)CN1C1CCCCC1 (configuration not stated)	81%
CC(C)Nc1nc2c(S(=O)(=O)c3cccc(Cl)c3)nnn2c2ccsc12	70%
COc1cc(/C=C(\C#N)c2nc3ccccc3[nH]2)ccc1OCc1ccccc1F	50%
Cc1ccc(NC(=O)CSc2nccn2Cc2ccco2)cc1Cl	87%
COC(=O)CN(C#N)c1nc(C)cc(C)n1	94%
COCCN1C(=O)c2[nH]nc(-c3cc(C)ccc3O)c2C1c1ccc(C(C)C)cc1 (configuration not stated)	1% (active)

Structure (SMILES)	survival
COc1ccc(C(=O)Nc2ccc3oc(-c4ccc(OC)cc4)nc3c2)cc1	60%
COc1ccc2c(c1)Cc1sc(NC(=O)c3ccc(Cl)cc3)nc1-2	80%
Cc1cccc(CN2C(=O)c3ccccc3S(=O)(=O)c3ccc(C(=O)N4CCN(c5cc(C)ccc5C)CC4)cc32)c1	74%
COc1ccc2c(C)cc(SCC(=O)Nc3nsc(-c4ccc(C(C)(C)C)cc4)n3)nc2c1	56%
CCOC(=O)c1cnc2ccc(C)cc2c1Nc1ccc(N(CC)CC)cc1	-5% (active)
CCOc1ccc(CC(=O)Nc2c(C(=O)c3ccccc3)oc3ccc(Cl)cc23)cc1OCC	48%
CCCSCCCNC(=O)CN1C(=O)COc2ccc(S(=O)(=O)N3CCCC3)cc21	71%
COc1ccc(CCNC(=O)C2COc3ccccc3O2)cc1 (configuration not stated)	89%
COc1cc(NC(=O)c2nc3ccccc3nc2N2CCCCC2)cc(OC)c1OC	87%
O=C(NCc1ccccc1Cl)C1CCCN(C(=O)c2cnn(-c3ccc(F)cc3)c2-n2cccc2)C1 (configuration not stated)	67%
Cc1cccc(CC2C(=O)Nc3ccccc32)c1 (configuration not stated)	87%
NC(Cc1c[nH]c2ccccc12)C(=O)NCc1ccccc1 (configuration not stated)	92%
Cc1cccc(CCn2c(=O)c3ccccc3n(CC(=O)Nc3ccccc3F)c2=O)c1	76%
CCn1cnc2sc(C(=O)Nc3ccccc3)c(C)c2c1=O	87%
COc1ccc(N(C(=O)c2ccc(Cl)cc2)S(=O)(=O)c2ccc(C)cc2)cc1	68%
COC(=O)c1sc2cccc(F)c2c1S(=O)(=O)Nc1ccc(N(C)C)cc1	66%
Cc1ccc2cccc(NC(=O)c3cccc4ccccc34)c2n1	-2% (active)
O=C(CCc1ccccc1)NN1C(=O)c2ccccc2C1=O	61%
C=CCc1ccccc1OCC(O)CN1CCN(c2ccccc2)CC1 (configuration not stated)	83%
CC(C)(C)c1nnc(NC(=O)CS(=O)(=O)Cc2ccccc2)s1	95%
CCCCc1ccc(NC(=O)CSc2nnc3[nH]c(=O)cc(C)n23)cc1	95%
CCOc1ccc(N2C(=O)N(Cc3ccc(C)cc3C)c3ccccc3S2(=O)=O)cc1	94%
COc1ccc(-c2[nH]c3ccccc3c2SCCNC(=O)c2cc(OC)c(OC)c(OC)c2)cc1	62%
